In PubChem BioAssay (Tox21):
Inconclusive results are not listed. Where a call stands in place of a potency, no number is given. Calls of active or inactive are those of the source. Calls follow the shape of the dose curve; as a rule, active = well fitted cell-killing curve with a large enough effect in the repeat runs; inconclusive = weak or mixed curves, or effect the other way; inactive = no such curve, though single readings can be large or run the other way.

test: qHTS assay to identify small molecule antagonists of the glucocorticoid receptor (GR) signaling pathway - cell viability counter screen (AID 720693); conditions: GR-bla HeLa viability, CellTiter-Glo luminescence, 18 h, with 5 nM dexamethasone present; series mostly up to 58.5 µM; also: nearly all actives have a fitted effect of over 55% in size

Row | SMILES | outcome
1 | C=C(C)C(=O)OCCCCCCCCCCCCCCCCCC | inactive
2 | CC(=O)N[C@@H](CCC(N)=O)C(=O)O | inactive
3 | C#CC(C)(O)CC(C)C (stereo not drawn) | inactive
4 | CC(=O)OC(C)(C)C | inactive
5 | COC(=O)c1ccc(C(=O)OC)c(C(=O)OC)c1 | inactive
6 | CC1=CC(=O)CCC1 | inactive
7 | CCO[Si](CCCN=C=O)(OCC)OCC | inactive
8 | COCCOC(=O)CC#N | inactive
9 | Cc1nccn1CC1CCc2c(c3ccccc3n2C)C1=O (stereo not drawn) | inactive
10 | C=CC(=O)OCCCCCC | inactive
11 | C=C(C)[C@H]1CC=C(C)CC1 | inactive
12 | CC(C=O)Cc1ccc(C(C)C)cc1 (stereo not drawn) | inactive
13 | CCCCN(CCO)CCO | inactive
14 | CCCCc1ccc(N)cc1 | inactive
15 | COc1cc(C(=O)N2CCOCC2)cc(OC)c1OC | inactive
16 | CCc1cc(S(=O)(=O)O)c2cc(C(C)C)cccc1-2 | inactive
17 | Cc1cc(C)c(NC(=O)CN(CC(=O)O)CC(=O)O)c(C)c1Br | inactive
18 | CC(C)[N+](C)(C)CC(O)COc1cccc2ccccc12 (stereo not drawn) | inactive

Row | SMILES | outcome
19 | COc1cccc(OC)c1 | inactive
20 | CCCCCCCCCCCCCCC | inactive
21 | COC(=O)CCCC(=O)O | inactive
22 | NC(=O)c1ncn([C@@H]2O[C@H](CO)[C@@H](O)[C@H]2O)c1O | inactive
23 | COc1ccc(COC=O)cc1 | inactive
24 | OCc1ccccn1 | inactive
25 | Nc1ccc2cc(S(=O)(=O)O)ccc2c1 | inactive
26 | OCC(O)[C@@H](O)[C@H](O)[C@H](O)CO[C@H]1O[C@H](CO)[C@@H](O)[C@H](O)[C@H]1O (stereo partly drawn) | inactive
27 | CN(C)N=Nc1ccccc1 | inactive
28 | CC(O)CN(CCCN(C)C)CCCN(C)C (stereo not drawn) | inactive
29 | CCC(C)OC(=O)N1CCCCC1CCO (stereo not drawn) | inactive
30 | NS(=O)(=O)c1cc(C2(O)NC(=O)c3ccccc32)ccc1Cl (stereo not drawn) | inactive
31 | N#CC1(O)CCCCC1 | inactive
32 | CC(C)CCCC(C)CCCC(C)CCCCC(C)CCCC(C)CCCC(C)C (stereo not drawn) | inactive
33 | CCCC=O | inactive
34 | CCCc1ccccc1O | inactive
35 | NC(=O)c1c(Cl)cccc1Cl | inactive
36 | CC/C=C\C#N | inactive

test: qHTS assay for identifying genotoxic compounds that show differential cytotoxicity against isogenic chicken DT40 cell lines with known DNA damage response pathways - wild type cell line (AID 743012); conditions: DT40 wild type chicken cells viability, CellTiter-Glo, 40 h; series mostly up to 68.4 µM; also: nearly all actives have a fitted effect of over 60% in size
Summary of the method: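 Quantitative HTS on parental DT40 cells: 40 h compound treatment at 37 C/5% CO2, with viability then determined by CellTiter-Glo luminescence. Values serve as the DNA repair-proficient reference for differential cytotoxicity.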

Row | SMILES | Potency
37 | C=C(C)C(=O)OCCCCCCCCCCCCCCCCCC | inactive
38 | CC(=O)N[C@@H](CCC(N)=O)C(=O)O | inactive
39 | C#CC(C)(O)CC(C)C (stereo not drawn) | inactive
40 | CC(=O)OC(C)(C)C | inactive
41 | COC(=O)c1ccc(C(=O)OC)c(C(=O)OC)c1 | inactive
42 | CC1=CC(=O)CCC1 | inactive
43 | CCO[Si](CCCN=C=O)(OCC)OCC | inactive
44 | COCCOC(=O)CC#N | inactive
45 | Cc1nccn1CC1CCc2c(c3ccccc3n2C)C1=O (stereo not drawn) | inactive
46 | C=CC(=O)OCCCCCC | inactive
47 | C=C(C)[C@H]1CC=C(C)CC1 | inactive
48 | CC(C=O)Cc1ccc(C(C)C)cc1 (stereo not drawn) | inactive
49 | CCCCN(CCO)CCO | inactive
50 | CCCCc1ccc(N)cc1 | inactive
51 | COc1cc(C(=O)N2CCOCC2)cc(OC)c1OC | inactive
52 | CCc1cc(S(=O)(=O)O)c2cc(C(C)C)cccc1-2 | inactive
53 | Cc1cc(C)c(NC(=O)CN(CC(=O)O)CC(=O)O)c(C)c1Br | inactive
54 | CC(C)[N+](C)(C)CC(O)COc1cccc2ccccc12 (stereo not drawn) | inactive

Row | SMILES | Potency
55 | COc1cccc(OC)c1 | inactive
56 | CCCCCCCCCCCCCCC | inactive
57 | COC(=O)CCCC(=O)O | inactive
58 | NC(=O)c1ncn([C@@H]2O[C@H](CO)[C@@H](O)[C@H]2O)c1O | inactive
59 | COc1ccc(COC=O)cc1 | inactive
60 | OCc1ccccn1 | inactive
61 | Nc1ccc2cc(S(=O)(=O)O)ccc2c1 | inactive
62 | OCC(O)[C@@H](O)[C@H](O)[C@H](O)CO[C@H]1O[C@H](CO)[C@@H](O)[C@H](O)[C@H]1O (stereo partly drawn) | inactive
63 | CN(C)N=Nc1ccccc1 | inactive
64 | CC(O)CN(CCCN(C)C)CCCN(C)C (stereo not drawn) | inactive
65 | CCC(C)OC(=O)N1CCCCC1CCO (stereo not drawn) | inactive
66 | NS(=O)(=O)c1cc(C2(O)NC(=O)c3ccccc32)ccc1Cl (stereo not drawn) | inactive
67 | N#CC1(O)CCCCC1 | inactive
68 | CC(C)CCCC(C)CCCC(C)CCCCC(C)CCCC(C)CCCC(C)C (stereo not drawn) | inactive
69 | CCCC=O | inactive
70 | CCCc1ccccc1O | inactive
71 | NC(=O)c1c(Cl)cccc1Cl | inactive
72 | CC/C=C\C#N | inactive

test: qHTS assay for identifying genotoxic compounds that show differential cytotoxicity against isogenic chicken DT40 cell lines with known DNA damage response pathways - Rev3 mutant cell line (AID 743014); conditions: chicken DT40 Rev3-/- viability, CellTiter-Glo, 40 h; series mostly up to 68.4 µM; also: nearly all actives have a fitted effect of over 55% in size

Row | SMILES | Potency
73 | C=C(C)C(=O)OCCCCCCCCCCCCCCCCCC | inactive
74 | CC(=O)N[C@@H](CCC(N)=O)C(=O)O | inactive
75 | C#CC(C)(O)CC(C)C (stereo not drawn) | inactive
76 | CC(=O)OC(C)(C)C | inactive
77 | COC(=O)c1ccc(C(=O)OC)c(C(=O)OC)c1 | inactive
78 | CC1=CC(=O)CCC1 | inactive
79 | CCO[Si](CCCN=C=O)(OCC)OCC | inactive
80 | COCCOC(=O)CC#N | inactive
81 | Cc1nccn1CC1CCc2c(c3ccccc3n2C)C1=O (stereo not drawn) | inactive
82 | C=CC(=O)OCCCCCC | inactive
83 | C=C(C)[C@H]1CC=C(C)CC1 | inactive
84 | CC(C=O)Cc1ccc(C(C)C)cc1 (stereo not drawn) | inactive
85 | CCCCN(CCO)CCO | inactive
86 | CCCCc1ccc(N)cc1 | inactive
87 | COc1cc(C(=O)N2CCOCC2)cc(OC)c1OC | inactive
88 | CCc1cc(S(=O)(=O)O)c2cc(C(C)C)cccc1-2 | inactive
89 | Cc1cc(C)c(NC(=O)CN(CC(=O)O)CC(=O)O)c(C)c1Br | inactive
90 | CC(C)[N+](C)(C)CC(O)COc1cccc2ccccc12 (stereo not drawn) | inactive

Row | SMILES | Potency
91 | COc1cccc(OC)c1 | inactive
92 | CCCCCCCCCCCCCCC | inactive
93 | COC(=O)CCCC(=O)O | inactive
94 | NC(=O)c1ncn([C@@H]2O[C@H](CO)[C@@H](O)[C@H]2O)c1O | inactive
95 | COc1ccc(COC=O)cc1 | inactive
96 | OCc1ccccn1 | inactive
97 | Nc1ccc2cc(S(=O)(=O)O)ccc2c1 | inactive
98 | OCC(O)[C@@H](O)[C@H](O)[C@H](O)CO[C@H]1O[C@H](CO)[C@@H](O)[C@H](O)[C@H]1O (stereo partly drawn) | inactive
99 | CN(C)N=Nc1ccccc1 | inactive
100 | CC(O)CN(CCCN(C)C)CCCN(C)C (stereo not drawn) | inactive
101 | CCC(C)OC(=O)N1CCCCC1CCO (stereo not drawn) | inactive
102 | NS(=O)(=O)c1cc(C2(O)NC(=O)c3ccccc32)ccc1Cl (stereo not drawn) | inactive
103 | N#CC1(O)CCCCC1 | inactive
104 | CC(C)CCCC(C)CCCC(C)CCCCC(C)CCCC(C)CCCC(C)C (stereo not drawn) | inactive
105 | CCCC=O | inactive
106 | CCCc1ccccc1O | inactive
107 | NC(=O)c1c(Cl)cccc1Cl | inactive
108 | CC/C=C\C#N | inactive
